Our source for the log2 fold change values is the supplement of paper PMC10849652.

About 7,900 targets were measured; listed, in parts, are those with a hit and a random draw of the rest. About 0.6% of all pairs of compound and target were hits. Unmarked numbers belong to inactive results.

What all share (assay): log2 fold change, soluble protein after heating vs DMSO (PISA); higher = thermal stabilisation; K562 cells, 10 uM, 30 min; active = over 0.2 and 3.5 SD of the protein, either way, in both replicates (recomputed)
Compound in experiment [1]: COC1=CC=C(C=C1)CN2C=CC3=C2C=C(C=C3)C(=O)NO
In a few lines:
(§1)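 Soluble protein was defined as the supernatant after 21,000xg for 90 min. It came from K562 cells at 2×10^6 cells/mL given 10 μM compound for 30 min, heated in aliquots for 3 min across 48°C-58°C, pooled, and extracted in PBS with 0.5% NP-40 at 4°C, and was quantified by TMTpro 16plex LC-MS/MS with equalised channel sums. Thermal stability against control samples, from duplicates, is reported as log2 fold change.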

Compound in experiment [2]: CON(C)C(=O)N1N=C(c2cc(F)ccc2F)S[C@@]1(CCCN)c1ccccc1 [filanesib]
In short, it runs like this: as §1

Compound in experiment [3]: CO[C@H]1C[C@@H]2CC[C@@H](C)[C@@](O)(O2)C(=O)C(=O)N2CCCC[C@H]2C(=O)O[C@H]([C@H](C)C[C@@H]2CC[C@H](n3cnnn3)[C@H](OC)C2)CC(=O)[C@H](C)/C=C(\C)[C@@H](O)[C@@H](OC)C(=O)[C@H](C)C[C@H](C)/C=C/C=C/C=C/1C [zotarolimus]
In short, it runs like this: as §1

Compound in experiment [4]: COc1cc(C(=O)O)ccc1NC(=O)[C@@H]1N[C@@H](CC(C)(C)C)[C@](C#N)(c2ccc(Cl)cc2F)[C@H]1c1cccc(Cl)c1F [idasanutlin]
In a few lines:
as §1

Compound in experiment [5]: COc1cc(Nc2ncc3c(n2)-c2ccc(Cl)cc2C(c2c(F)cccc2OC)=NC3)ccc1C(=O)O [alisertib]
In a few lines:
as §1

Compound in experiment [6]: COc1cc2nc(-c3cc(F)ccc3O)nc(N[C@@H]3CNC[C@H]3C(C)(C)O)c2cc1OC
In a few lines: as §1

Compound in experiment [7]: COc1cc2ncnc(Nc3ccc(F)c(Cl)c3)c2cc1OCCCN1CCOCC1 [gefitinib]
In short, it runs like this:
as §1

Compound in experiment [8]: COc1cccc2cc(-c3nc([C@H]4CC[C@H](C(=O)O)CC4)n4ncnc(N)c34)[nH]c12
In short, it runs like this:
as §1

Compound in experiment [9]: CS(=O)(=O)CCNCc1ccc(-c2ccc3ncnc(Nc4ccc(OCc5cccc(F)c5)c(Cl)c4)c3c2)o1 [lapatinib]
In a few lines:
as §1

Compound in experiment [10]: CS(=O)(=O)N1CCN(Cc2cc3nc(-c4cccc5[nH]ncc45)nc(N4CCOCC4)c3s2)CC1 [pictilisib]
In short, it runs like this: as §1

Compound in experiment [11]: CS(=O)(=O)c1ccc(-c2cnc(N)c(C(=O)Nc3ccccc3)n2)cc1
In short, it runs like this: as §1

Compound in experiment [12]: C[C@@H](Oc1cc(-c2cnn(C3CCNCC3)c2)cnc1N)c1c(Cl)ccc(F)c1Cl [crizotinib]
In a few lines:
as §1

Compound in experiment [13]: C[C@@H]1COCCN1C2=NC(=NC(=C2)C3(CC3)S(=O)(=O)C)C4=C5C=CNC5=CC=C4
In short, it runs like this:
as §1

Compound in experiment [14]: C[C@H](C1=CC=C(C=C1)C(=O)NC2=C3C=CNC3=NC=C2)N
In a few lines:
as §1

Compound in experiment [15]: C[C@H](Nc1ncnc2nc[nH]c12)c1cc2cccc(Cl)c2c(=O)n1-c1ccccc1 [duvelisib]
In short, it runs like this:
as §1

Compound in experiment [16]: Cc1cc(Nc2cc(CN3CCOCC3)c3nc(C)c(Cc4ccc(Cl)cc4F)n3n2)n[nH]1 [gandotinib]
In short, it runs like this: as §1

Compound in experiment [17]: Cc1cc(Nc2cc(N3CCN(C)CC3)nc(Sc3ccc(NC(=O)C4CC4)cc3)n2)n[nH]1 [tozasertib]
In a few lines: as §1

Compound in experiment [18]: Cc1cc(SCc2sc(-c3ccc(C(F)(F)F)cc3)nc2C)ccc1OCC(=O)O
In a few lines:
as §1

Compound in experiment [19]: Cc1ccc(-n2nc(C(C)(C)C)cc2NC(=O)Nc2ccc(OCCN3CCOCC3)c3ccccc23)cc1 [doramapimod]
In a few lines: as §1

Compound in experiment [20]: Cc1ccc(C(=O)N(CCCN)[C@@H](c2nc3cc(Cl)ccc3c(=O)n2Cc2ccccc2)C(C)C)cc1 [ispinesib]
In short, it runs like this:
as §1

Chain of UniProt O14757 (O14757 whole entry, looked up): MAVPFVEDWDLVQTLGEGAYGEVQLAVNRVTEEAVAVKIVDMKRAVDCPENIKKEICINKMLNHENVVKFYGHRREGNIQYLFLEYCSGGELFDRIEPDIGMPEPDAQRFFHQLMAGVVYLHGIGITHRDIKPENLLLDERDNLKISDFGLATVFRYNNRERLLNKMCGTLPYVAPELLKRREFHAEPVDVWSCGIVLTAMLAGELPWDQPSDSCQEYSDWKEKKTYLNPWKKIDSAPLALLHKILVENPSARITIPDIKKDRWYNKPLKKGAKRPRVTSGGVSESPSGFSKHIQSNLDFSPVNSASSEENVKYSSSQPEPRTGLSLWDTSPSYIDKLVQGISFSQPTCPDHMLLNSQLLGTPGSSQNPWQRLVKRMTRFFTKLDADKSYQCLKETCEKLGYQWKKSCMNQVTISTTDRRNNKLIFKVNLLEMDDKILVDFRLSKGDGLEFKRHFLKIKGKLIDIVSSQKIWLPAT
Chain of UniProt O14578 (O14578 whole entry, looked up): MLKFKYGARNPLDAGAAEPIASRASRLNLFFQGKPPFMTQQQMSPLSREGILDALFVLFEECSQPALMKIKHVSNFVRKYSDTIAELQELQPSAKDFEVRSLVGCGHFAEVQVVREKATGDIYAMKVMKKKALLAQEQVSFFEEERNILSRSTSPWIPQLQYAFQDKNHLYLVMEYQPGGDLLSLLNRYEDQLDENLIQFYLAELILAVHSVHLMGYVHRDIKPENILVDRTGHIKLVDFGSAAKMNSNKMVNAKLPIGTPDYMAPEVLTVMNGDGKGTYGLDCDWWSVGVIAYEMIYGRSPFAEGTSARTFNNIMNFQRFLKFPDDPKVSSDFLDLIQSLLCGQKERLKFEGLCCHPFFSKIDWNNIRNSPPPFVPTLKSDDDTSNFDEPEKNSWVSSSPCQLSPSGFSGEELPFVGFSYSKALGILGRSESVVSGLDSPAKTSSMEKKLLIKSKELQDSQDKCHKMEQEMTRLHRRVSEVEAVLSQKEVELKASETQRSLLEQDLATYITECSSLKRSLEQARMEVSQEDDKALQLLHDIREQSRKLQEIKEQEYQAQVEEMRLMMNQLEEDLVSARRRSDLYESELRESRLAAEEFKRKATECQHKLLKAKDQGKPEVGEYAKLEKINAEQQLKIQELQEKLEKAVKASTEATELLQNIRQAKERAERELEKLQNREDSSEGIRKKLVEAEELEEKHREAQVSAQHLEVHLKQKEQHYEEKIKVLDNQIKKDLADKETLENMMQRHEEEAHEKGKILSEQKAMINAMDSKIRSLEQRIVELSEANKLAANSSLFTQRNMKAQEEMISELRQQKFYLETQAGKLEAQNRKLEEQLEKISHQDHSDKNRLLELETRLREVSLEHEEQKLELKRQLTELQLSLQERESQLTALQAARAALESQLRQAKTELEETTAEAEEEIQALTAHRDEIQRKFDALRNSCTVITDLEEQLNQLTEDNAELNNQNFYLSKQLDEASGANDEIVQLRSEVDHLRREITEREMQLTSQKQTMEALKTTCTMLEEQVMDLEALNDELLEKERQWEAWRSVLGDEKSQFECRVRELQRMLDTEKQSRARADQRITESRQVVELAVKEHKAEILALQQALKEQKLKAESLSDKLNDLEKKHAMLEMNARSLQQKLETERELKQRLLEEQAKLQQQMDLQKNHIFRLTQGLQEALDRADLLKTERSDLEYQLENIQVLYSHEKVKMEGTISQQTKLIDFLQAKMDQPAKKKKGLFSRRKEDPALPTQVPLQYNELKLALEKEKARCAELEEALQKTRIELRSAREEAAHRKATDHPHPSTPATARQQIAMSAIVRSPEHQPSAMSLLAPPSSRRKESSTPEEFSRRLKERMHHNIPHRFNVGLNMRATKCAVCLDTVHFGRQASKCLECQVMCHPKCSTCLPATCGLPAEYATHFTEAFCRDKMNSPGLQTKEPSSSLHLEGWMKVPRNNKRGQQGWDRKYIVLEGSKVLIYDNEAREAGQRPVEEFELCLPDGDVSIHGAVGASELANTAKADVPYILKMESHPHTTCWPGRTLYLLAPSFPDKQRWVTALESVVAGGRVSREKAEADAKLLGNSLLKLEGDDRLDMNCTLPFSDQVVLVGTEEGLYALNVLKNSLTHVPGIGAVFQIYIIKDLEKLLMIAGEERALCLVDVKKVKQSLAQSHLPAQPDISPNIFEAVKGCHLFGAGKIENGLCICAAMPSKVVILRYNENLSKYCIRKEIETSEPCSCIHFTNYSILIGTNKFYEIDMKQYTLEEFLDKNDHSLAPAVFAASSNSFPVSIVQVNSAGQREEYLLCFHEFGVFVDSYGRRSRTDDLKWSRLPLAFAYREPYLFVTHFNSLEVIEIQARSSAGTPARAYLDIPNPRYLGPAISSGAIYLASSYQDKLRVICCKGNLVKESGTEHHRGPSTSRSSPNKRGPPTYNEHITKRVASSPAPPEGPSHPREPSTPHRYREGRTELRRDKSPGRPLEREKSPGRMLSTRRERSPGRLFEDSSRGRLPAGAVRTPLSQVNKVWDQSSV
Chain of UniProt Q96SZ6 (Q96SZ6 whole entry, looked up): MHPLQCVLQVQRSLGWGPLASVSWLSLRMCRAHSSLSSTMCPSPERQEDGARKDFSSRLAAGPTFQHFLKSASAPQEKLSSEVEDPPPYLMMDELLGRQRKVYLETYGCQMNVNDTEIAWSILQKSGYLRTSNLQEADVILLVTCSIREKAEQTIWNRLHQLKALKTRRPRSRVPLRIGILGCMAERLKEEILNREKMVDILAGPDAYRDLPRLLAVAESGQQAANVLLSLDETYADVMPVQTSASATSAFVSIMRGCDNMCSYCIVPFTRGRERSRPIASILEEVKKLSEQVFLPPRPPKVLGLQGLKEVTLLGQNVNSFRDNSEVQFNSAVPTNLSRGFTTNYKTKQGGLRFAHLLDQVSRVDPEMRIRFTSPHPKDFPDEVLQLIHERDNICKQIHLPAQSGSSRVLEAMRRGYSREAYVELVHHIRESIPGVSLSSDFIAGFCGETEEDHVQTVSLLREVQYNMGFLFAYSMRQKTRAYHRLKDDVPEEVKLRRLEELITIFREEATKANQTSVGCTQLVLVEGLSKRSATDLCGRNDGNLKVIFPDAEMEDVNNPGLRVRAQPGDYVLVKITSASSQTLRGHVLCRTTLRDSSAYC
Chain of UniProt P35790 (P35790 whole entry, looked up): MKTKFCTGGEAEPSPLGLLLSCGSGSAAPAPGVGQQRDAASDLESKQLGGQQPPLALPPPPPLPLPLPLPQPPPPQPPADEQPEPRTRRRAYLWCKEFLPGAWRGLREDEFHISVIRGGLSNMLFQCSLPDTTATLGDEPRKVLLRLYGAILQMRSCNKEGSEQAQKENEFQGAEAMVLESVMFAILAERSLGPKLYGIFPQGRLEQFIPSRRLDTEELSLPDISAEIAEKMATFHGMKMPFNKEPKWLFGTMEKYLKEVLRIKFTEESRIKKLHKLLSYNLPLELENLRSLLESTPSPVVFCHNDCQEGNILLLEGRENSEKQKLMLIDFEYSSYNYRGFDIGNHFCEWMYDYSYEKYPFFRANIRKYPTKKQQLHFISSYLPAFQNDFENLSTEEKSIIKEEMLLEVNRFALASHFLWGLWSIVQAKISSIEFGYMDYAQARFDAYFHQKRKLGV

In the case of CHEK1 (UniProt O14757), the log2 fold change in experiment [1] is 0.005; in [2], -0.025; in experiment [3], -0.029; in experiment [4], -0.041; in experiment [5], -0.041; in experiment [6], -0.805 (active). Besides, the log2 fold change in experiment [7] was -0.06; in experiment [8] it was 0.055; in experiment [9], -0.007; in [10], 0.016; in [11], 0.011; in [12], -0.116. The log2 fold change in experiment [13] was 0.044; in experiment [14] it was 0.049; in experiment [15] it was 0.059; in [16] it was -0.122; in experiment [17], -0.023; in experiment [18] it was 0.008. Besides, the log2 fold change is -0.009 in experiment [19] and 0.039 in [20].

CHKA (UniProt P35790): the log2 fold change in experiment [1] is -0.021; in experiment [2], 0.02; in experiment [3], -0.148; in [4], -0.009; in experiment [5] it was -0.032; in experiment [6], 0.065. For the same target, the log2 fold change in experiment [7] was -0.016; in experiment [8], 0.004; in experiment [9] it was -0.013; in experiment [10], 0.041; in experiment [11] it was -0.022; in experiment [12] it was 0.075. The log2 fold change in experiment [13] is -0.034; in experiment [14], 0.046; in experiment [15] it was -0.002; in experiment [16], 0.009; in experiment [17] it was -0.013; in [18], -0.012. The log2 fold change in experiment [19] is -0.011; in experiment [20] it was 0.048.

For CIT isoform 4 (UniProt O14578), the log2 fold change in experiment [1] was -0.099; in [2], 0.055; in experiment [3], -0.003; in experiment [4] it was 0.027; in experiment [5], -0.036; in [6], -0.228 (active). For the same target, the log2 fold change in [7] was -0.12; in [8] it was -0.06; in experiment [9], 0.031; in [10], -0.044; in experiment [11], -0.023; in experiment [12], -0.077. Further, the log2 fold change is -0.013 in [13]; 0.08 in [14]; 0.064 in experiment [15]; -0.001 in experiment [16]; 0.093 in experiment [17]; -0.033 in experiment [18]. In addition, the log2 fold change in [19] is 0.026; in [20], 0.072.

Turning to CDK5RAP1 (UniProt Q96SZ6), the log2 fold change in experiment [1] is -0.395 (active); in [2], -0.049; in experiment [3] it was 0.066; in [4], -0.076; in [5], -0.057; in experiment [6], 0.131. The log2 fold change in experiment [7] was -0.074; in experiment [8], 0.055; in experiment [9] it was -0.034; in experiment [10], 0.075; in experiment [11], 0.005; in experiment [12], 0.041. Besides, the log2 fold change in experiment [13] is 0.033; in [14], 0.031; in experiment [15] it was -0.006; in experiment [16], 0.033; in [17] it was 0.003; in experiment [18] it was -0.025. In addition, the results for the log2 fold change in experiment [19] and in experiment [20] were 0.05 and 0.048, respectively.
